# According to PubChem BioAssay AID1159580 (chemical genetic matrix, 2015):
# “And” between values parts separate entries of the source, which are not always exact repeats. Equal entries are not always repeated. Hit rate of the full screen: of about 5,500 compounds, about 2,000 (36%) were called active. Roughly 18% stayed inconclusive and do not appear here. Some of the results follow. Values without a mark were called inactive. Cut-off read from the data, not from the text of the source: active = normalized growth mostly below about 0.91 (no sharp cut-off); inconclusive = no clear call, values can overlap the other calls; inactive = mostly above about 0.92.
# Experiment: chemical genetic growth profiling, strain panel (AID 1159580);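 note: tested at 20 µM; growth read once vehicle control cultures reached saturation at 30 °C; 1 = growth at the plate median or of vehicle wells; lower values mean less growth of the strain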
# Details: S. cerevisiae deletion strains, growth OD
compound,measurement,setting,value
COC1=CC(=O)C=C(OC)C1=O,normalized growth,"locus YAL021C, strain ccr4, hits give low values",1.03
same,normalized growth,"locus YAL026C, strain drs2, hits give low values",0.978
same,normalized growth,"locus YAL030W, strain snc1, hits give low values",0.991
same,normalized growth,"locus YBL061C, strain skt5, hits give low values",0.998
same,normalized growth,"locus YBR009C, strain hhf1, hits give low values",0.98
same,normalized growth,"locus YBR021W, strain FUR4, hits give low values",1.12
same,normalized growth,"locus YBR023C, strain chs3, hits give low values",0.998
same,normalized growth,"locus YBR171W, strain sec66, hits give low values",1.01
same,normalized growth,"locus YBR229C, strain ROT2, hits give low values",0.956
same,normalized growth,"locus YBR231C, strain swc5, hits give low values",0.982
same,normalized growth,"locus YBR279W, strain paf1, hits give low values",0.992
same,normalized growth,"locus YCL011C, strain gbp2, hits give low values",1.01
same,normalized growth,"locus YCL016C, strain dcc1, hits give low values",0.997
same,normalized growth,"locus YCL029C, strain bik1, hits give low values",0.97
same,normalized growth,"locus YCL061C, strain MRC1, hits give low values",1.01
same,normalized growth,"locus YCL069W, strain vba3, hits give low values",1
same,normalized growth,"locus YCR088W, strain abp1, hits give low values",1
same,normalized growth,"locus YDL005C, strain med2, hits give low values",1.02
same,normalized growth,"locus YDL035C, strain GPR1, hits give low values",1.01
same,normalized growth,"locus YDL040C, strain nat1, hits give low values",0.992
same,normalized growth,"locus YDL074C, strain BRE1, hits give low values",1.05
same,normalized growth,"locus YDL101C, strain DUN1, hits give low values",0.975
same,normalized growth,"locus YDL134C, strain PPH21, hits give low values",0.979
same,normalized growth,"locus YDL185W, strain tfp1, hits give low values",0.964
same,normalized growth,"locus YDL192W, strain arf1, hits give low values",0.995
same,normalized growth,"locus YDR001C, strain nth1, hits give low values",1
same,normalized growth,"locus YDR069C, strain doa4, hits give low values",1
same,normalized growth,"locus YDR101C, strain arx1, hits give low values",0.984
same,normalized growth,"locus YDR137W, strain rgp1, hits give low values",0.88
same,normalized growth,"locus YDR159W, strain sac3, hits give low values",0.794 (active)
same,normalized growth,"locus YDR162C, strain NBP2, hits give low values",0.982
same,normalized growth,"locus YDR195W, strain ref2",1.18 [resistant] (active)
same,normalized growth,"locus YDR297W, strain sur2, hits give low values",0.978
same,normalized growth,"locus YDR318W, strain mcm21, hits give low values",0.998
same,normalized growth,"locus YDR334W, strain swr1, hits give low values",1.01
same,normalized growth,"locus YDR335W, strain msn5, hits give low values",1.01
same,normalized growth,"locus YDR388W, hits give low values",0.983
same,normalized growth,"locus YDR392W, strain spt3, hits give low values",0.879
same,normalized growth,"locus YDR502C, strain sam2, hits give low values",0.988
same,normalized growth,"locus YEL003W, strain gim4, hits give low values",0.992
same,normalized growth,"locus YEL037C, strain rad23, hits give low values",1.01
same,normalized growth,"locus YEL061C, strain CIN8 (second series), hits give low values",1
same,normalized growth,"locus YEL061C, strain CIN8, hits give low values",0.988
same,normalized growth,"locus YER015W, strain faa2, hits give low values",0.997
same,normalized growth,"locus YER016W, strain bim1, hits give low values",0.97
same,normalized growth,"locus YER110C, hits give low values",0.97
same,normalized growth,"locus YER111C, strain swi4, hits give low values",1.01
same,normalized growth,"locus YER155C, strain BEM2 (second series), hits give low values",1.02
same,normalized growth,"locus YER155C, strain BEM2, hits give low values",1
same,normalized growth,"locus YER167W, strain BCK2, hits give low values",1
same,normalized growth,"locus YFR010W, strain ubp6, hits give low values",1
same,normalized growth,"locus YGL078C, strain dbp3, hits give low values",0.99
same,normalized growth,"locus YGL086W, strain mad1, hits give low values",0.983
same,normalized growth,"locus YGL167C, strain pmr1, hits give low values",0.987
same,normalized growth,"locus YGL173C, strain kem1, hits give low values",1.01
same,normalized growth,"locus YGL227W, strain vid30, hits give low values",0.998
same,normalized growth,"locus YGL240W, strain doc1, hits give low values",0.914
same,normalized growth,"locus YGL248W, strain PDE1, hits give low values",0.996
same,normalized growth,"locus YGL253W, strain hxk2, hits give low values",1.01
same,normalized growth,"locus YGR135W, strain pre9, hits give low values",1
same,normalized growth,"locus YGR252W, strain gcn5, hits give low values",1.16
same,normalized growth,"locus YHR013C, strain ard1, hits give low values",1.04
same,normalized growth,"locus YHR027C, strain rpn1, hits give low values",0.995
same,normalized growth,"locus YHR030C, strain SLT2, hits give low values",0.994 and 1.02
same,normalized growth,"locus YHR079C, strain IRE1 (second series), hits give low values",0.984
same,normalized growth,"locus YHR079C, strain IRE1, hits give low values",1.01
same,normalized growth,"locus YHR094C, strain hxt1, hits give low values",0.976
same,normalized growth,"locus YHR129C, strain ARP1, hits give low values",0.997
same,normalized growth,"locus YHR142W, strain chs7, hits give low values",1.01
same,normalized growth,"locus YHR200W, strain rpn10, hits give low values",1.01
same,normalized growth,"locus YIL066C, strain RNR3, hits give low values",0.988
same,normalized growth,"locus YIL073C, strain SPO22, hits give low values",0.975
same,normalized growth,"locus YIL125W, strain kgd1, hits give low values",0.995
same,normalized growth,"locus YIR030C, strain dcg1, hits give low values",0.989
same,normalized growth,"locus YJL092W, strain hpr5, hits give low values",1
same,normalized growth,"locus YJL095W, strain BCK1 (second series), hits give low values",0.996
same,normalized growth,"locus YJL095W, strain BCK1, hits give low values",0.982 and 1.03
same,normalized growth,"locus YJL115W, strain asf1, hits give low values",1.01
same,normalized growth,"locus YJL129C, strain trk1, hits give low values",1.01
same,normalized growth,"locus YJL134W, strain LCB3, hits give low values",0.99
same,normalized growth,"locus YJL154C, strain vps35, hits give low values",1.01
same,normalized growth,"locus YJL164C, strain tpk1, hits give low values",0.999
same,normalized growth,"locus YJL166W, strain qcr8, hits give low values",0.99
same,normalized growth,"locus YJL168C, strain set2, hits give low values",0.998
same,normalized growth,"locus YJL187C, strain SWE1 (second series), hits give low values",0.987
same,normalized growth,"locus YJR043C, strain POL32, hits give low values",1
same,normalized growth,"locus YJR066W, strain TOR1, hits give low values",0.941
